ALR H2O2 inh – inhibitors of human ALR sulfhydryl oxidase, primary screen, biochemical, H2O2 detection, HRP-luminol luminescence, single point | purified ALR, DTT oxidation | 290,000 tested, 3.8% active | AID 485317, 2010 | inhibition, % (no concentration beside the values) | FAD-linked sulfhydryl oxidase ALR (Homo sapiens), P55789;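 active means mean replicate inhibition above about 79%, with every replicate also reaching it, limit read from the data; inconclusive means only one of the two criteria met; inactive means mean below limit and not every replicate reaching it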
Target sequence (P55789 whole entry, looked up): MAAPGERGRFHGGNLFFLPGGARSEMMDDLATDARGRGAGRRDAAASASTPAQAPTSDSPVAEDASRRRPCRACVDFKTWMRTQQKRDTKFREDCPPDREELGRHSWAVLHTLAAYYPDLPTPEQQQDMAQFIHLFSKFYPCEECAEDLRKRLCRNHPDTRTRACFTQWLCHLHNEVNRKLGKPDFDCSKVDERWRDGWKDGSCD
ABHD5 PLIN5 PPI – ABHD5-PLIN5 interaction inhibitors, primary screen, cell lysate, split luciferase complementation, luminescence | Split G. princeps luciferase complementation, 4 h | inhibition, % at 4 µM | Perilipin-5 (Homo sapiens) + 1-acylglycerol-3-phosphate O-acyltransferase ABHD5 (Homo … | 360,000 tested, 0.78% active;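 active means inhibition above the mean inhibition across every tested compound plus 3 SD, cut at about 22% in these data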;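 further: 0% = DMSO only wells and the 100% control is not disclosed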
Rtt109 HAT inh – inhibitors of C. albicans Rtt109/Vps75 HAT, primary screen, biochemical, ThioGlo CoA-SH fluorescence, plate reader; 330,000 tested, 0.16% active; inhibition, % at 34.9 µM; purified Rtt109/Vps75, 4 h;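 active means inhibition of at least 50% in every replicate; inconclusive means best replicate reaches 50% inhibition but some replicates fall short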
Target sequence (Q5AAJ8 whole entry, looked up): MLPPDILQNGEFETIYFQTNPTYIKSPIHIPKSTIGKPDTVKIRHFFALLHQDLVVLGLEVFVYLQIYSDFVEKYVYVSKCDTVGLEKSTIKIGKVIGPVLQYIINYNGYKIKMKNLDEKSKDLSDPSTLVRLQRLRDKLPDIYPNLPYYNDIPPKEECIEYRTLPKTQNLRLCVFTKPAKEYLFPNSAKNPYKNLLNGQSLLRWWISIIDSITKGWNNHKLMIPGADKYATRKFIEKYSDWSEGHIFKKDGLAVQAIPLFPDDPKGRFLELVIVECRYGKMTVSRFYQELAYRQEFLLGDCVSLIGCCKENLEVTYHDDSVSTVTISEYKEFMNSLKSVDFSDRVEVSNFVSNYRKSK
LANA-H2A inh – blockers of LANA interaction with H2A/H2B – biochemical, FP readout, HTS, primary screen; Protein LANA1 (Human herpesvirus 8 type P (isolate GK18)), Q9QR71; cell-free LANA-H2A/H2B peptide, fluorescence polarization; inhibition, % (concentration not given with the values); 320,000 tested, 0.6% active; in the data active means inhibition mostly above about 10%, no sharp cut-off; inactive means mostly below about 6.7%
rCAG binder – binders of r(CAG) RNA repeats, primary screen, biochemical, fluorescence | 370,000 tested, 1.3% active | r(CAG) RNA repeat, TO-PRO-1 dye displacement fluorescence | AID 651821, 2012 | inhibition, % at 3 µM;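 active means inhibition above the plate cutoff, the mean of all test compounds on that plate plus 3 SD, cut at about 35% in these data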;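 further: 0% = DMSO alone and 100% = 100 µM mitoxantrone as full dye displacement; higher means more dye released from RNA so lower well fluorescence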
PRMT1 FP inh – PRMT1 methyltransferase inhibitors, primary screen, biochemical, fluorescence polarization. Protein arginine N-methyltransferase 1 (Homo sapiens), Q99873. recombinant PRMT1, activity-based probe fluorescence polarization. inhibition, % at 2.79 µM. 370,000 tested, 1.3% active;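 active means inhibition above about 21% made by adding two undisclosed values, limit read from the data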
ABHD5 PLIN5 conf – ABHD5-PLIN5 interaction inhibitors, confirmation, biochemical, luminescence; inhibition, % at 4 µM; shares compounds with ABHD5 PLIN5 PPI; AID 651612, 2012; 2,200 tested, 67% active; in the data active means inhibition above about 23%;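 further: 0% = DMSO vehicle wells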
HNF4 split-luc – HNF4 dimerization inhibitors, counter-screen for ABHD5-PLIN5 interaction inhibitor project, biochemical, split-luciferase complementation, luminescence; shares compounds with ABHD5 PLIN5 PPI; inhibition, % at 4 µM; 2,200 tested, 77% active; AID 651674, 2012;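 active means mean inhibition across replicate wells exceeding the computed hit threshold, cut at about 13% in these data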;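 further: light from luciferase halves that rejoin when HNF4 fusion proteins dimerize; 0% = DMSO only wells and the 100% control is not given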
rCAG binder conf – small molecules binding CAG repeat RNA – biochemical, fluorescence, confirmation; inhibition, % at 3 µM; r(CAG) RNA repeat, TO-PRO-1 dye displacement fluorescence; shares compounds with rCAG binder; AID 652065, 2013; 4,300 tested, 70% active;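 active means inhibition above a per-plate cutoff, the mean inhibition of sample wells plus 3 SD, cut at about 35% in these data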;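 further: loss of TO-PRO-1 fluorescence as compound displaces dye from 1x1 AA loop RNA; 0% = DMSO only wells and 100% = 100 µM mitoxantrone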
dCAG dye counter – displacement of TO-PRO-1 from CAG DNA duplex, counter-screen for rCAG RNA repeat binder project, biochemical, fluorescence, TO-PRO-1 dye, d(CAG) DNA oligo | 4,300 tested, 94% active | shares compounds with rCAG binder | inhibition, % at 3 µM | d(CAG) DNA oligo TO-PRO-1 dye displacement;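 active means inhibition above its plate's cutoff, the mean test-well inhibition plus 3 SD, cut at about 4.8% in these data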;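 further: 0% = DNA dye mix with DMSO and 100% = 100 µM mitoxantrone; hits displace the dye from DNA and so lower well fluorescence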
PRMT1 inh conf – PRMT1 methyltransferase inhibitors, confirmation, biochemical, fluorescence polarization, triplicate | shares compounds with PRMT1 FP inh | inhibition, % at 2.79 µM | 3,300 tested, 42% active | AID 687036, 2013 | recombinant His-PRMT1, activity-based probe fluorescence polarization;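 active means mean inhibition across replicates above the hit cutoff derived for the earlier primary screen, cut at about 22% in these data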
Starred values were filed as active, the others as inactive; ? = inconclusive; · = not tested or not shown. Compounds with a hit are over-represented: about 5.9% of the library has one in this group of screens.

SMILES	ALR H2O2 inh	ABHD5 PLIN5 PPI	Rtt109 HAT inh	LANA-H2A inh	rCAG binder	PRMT1 FP inh	ABHD5 PLIN5 conf	HNF4 split-luc	PRMT1 inh conf	others
COc1ccc(-n2sc3ccccc3c2=O)cc1	·	76*	·	·	2	82*	81*	120*	82*
O=C(NCc1ccccc1)c1cc(C2COCCN2C(=O)OCCF)on1 (stereo not drawn)	·	4	·	·	1	2	·	·	·
COC(=O)c1ccc2nc(-c3ccco3)c(Cc3ccc(C)cc3)n2c1	·	39*	·	·	18	34*	19	42*	10
CC1C(=O)N(Cc2cn(Cc3ccco3)nn2)CCS(=O)(=O)N1Cc1ccc(-c2cccc(N(C)C)c2)cc1 (stereo not drawn)	·	4	·	·	7	0	·	·	·
CC1(C(=O)Nc2cnc3ccccc3c2)CCN1Cc1ccc(-c2ccccc2)o1 (stereo not drawn)	·	65*	·	·	10	34*	47*	70*	11
COc1ccc(C(O)c2ncc(-c3ccc4ccccc4c3)[nH]2)cc1F (stereo not drawn)	·	-3	·	·	7	3	·	·	·
ClC(Cl)(c1nnnn1-c1ccccc1)c1nnnn1-c1ccccc1	21	87*	?	3	-1	90*	74*	103*	91*
CC(C)c1ccc(/C=C2\Oc3c(ccc(O)c3CN3CCN(C)CC3)C2=O)cc1	10	11	·	1	-12	5	·	·	·
CC1(C)CC(=O)C=C(c2cccc(OC(=O)c3ccc(-c4ccccc4)cc3)c2)C1=O	·	1	·	·	10	2	·	·	·
CCN(CC)C(=O)C1=C(C)N(CCCOC)C(=O)C(CC(=O)NCCc2ccccn2)C1 (stereo not drawn)	·	12	·	·	-1	2	·	·	·
CC1CC(=O)N(c2ccc(C(C)C)cc2)C(=O)C1	-4	11	11	-2	-3	-2	·	·	·
COc1cc(/C=N/NC(=O)CNC(=O)c2cccs2)ccc1O	·	-1	7	9	5	2	·	·	·
Cc1ccc(S(=O)(=O)NC(CC(C)C)C(=O)NCC(C)(C)N2CCOCC2)cc1 (stereo not drawn)	0	-6	-1	-1	-9	1	·	·	·
COc1ccc2[nH]c(=O)cc(C(=O)O)c2c1	-17	9	8	0	8	-1	·	·	·
C=CCn1c(SCC(=O)N2CCCC2)nc2scc(-c3cccs3)c2c1=O	-1	-2	-16	-1	7	-3	·	·	·
Cc1oc(=O)c(NC(=O)c2ccc(Cl)cc2)cc1C(=O)c1ccccc1	?	46*	4	-5	6	42*	11	95*	21
N#CC1C(=O)c2ccccc2C1c1ccccc1 (stereo not drawn)	·	73*	0	·	8	45*	8	98*	14
O=C(CSc1nc(O)c(Cc2ccccc2)c(=O)[nH]1)N1CCOCC1	41	-8	5	1	3	-3	·	·	·
COc1cc(/C=C2\SC(=S)N(N(C)c3ccccc3)C2=O)ccc1O	16	0	-11	-2	4	-1	·	·	·
CC(C)(C)c1ccc(CC(=O)N2CCC2(C)C(=O)NCc2ccc3c(c2)OCO3)cc1 (stereo not drawn)	·	-1	·	·	2	3	·	·	·
Cc1c(C(=O)N2CCCC2)sc(NC(=O)c2ccc(Cl)cc2)c1C#N	7	0	-1	-2	4	-3	·	·	·
CC1OC(CC(=O)O)CC2=C1C(=O)c1c(O)cccc1C2=O (stereo not drawn)	·	99*	-2	·	12	95*	4	5	46*
CCc1sc(C(C2C(=O)CC(C)(C)CC2=O)C2C(=O)CC(C)(C)CC2=O)cc1[N+](=O)[O-]	27	52*	19	-3	37*	48*	101*	98*	50*	rCAG binder conf=23;dCAG dye counter=6.4*
Cc1cc(OCC(=O)OC(C)C(=O)NC2CC2)c(C(C)C)cc1Cl (stereo not drawn)	·	-1	·	·	0	-1	·	·	·
O=C(O)c1cccc(N2C(=O)C=CC2=O)c1	·	37*	·	·	4	59*	44*	104*	84*
SMILES	ALR H2O2 inh	ABHD5 PLIN5 PPI	Rtt109 HAT inh	LANA-H2A inh	rCAG binder	PRMT1 FP inh	ABHD5 PLIN5 conf	HNF4 split-luc	PRMT1 inh conf	others
CCOc1ccccc1N1CCN(Cc2ccco2)CC1	33	0	1	5	-5	0	·	·	·
O=C(CC(Nc1ccc(Cl)cc1Cl)C(=O)O)c1ccccc1 (stereo not drawn)	·	78*	19	1	3	39*	16	80*	3
CN(C(=O)c1ccccc1)C1(C)CCS(=O)(=O)C1 (stereo not drawn)	-3	-4	-18	-9	-1	-5	·	·	·
O=C(O)c1cc(-c2ccc(-c3ccc(F)cc3)o2)nc2ccccc12	·	31*	-451	0	37*	86*	20	61*	27*	rCAG binder conf=17;dCAG dye counter=4
CC(=O)OCCNc1cc(Sc2nc3ccccc3[nH]2)c2nonc2c1[N+](=O)[O-]	96*	60*	70*	-4	12	92*	71*	112*	52*
O=S(=O)(Nc1ccc(Cl)cc1)c1ccc(N2CCOCC2)c(NC(=S)NCCN2CCOCC2)c1	5	31*	20	-2	9	49*	-5	48*	74*
COC(=O)[C@]12C[C@H](CC(=O)N3CCSCC3)C(=O)N(Cc3cccc4ccccc34)C1=C[C@H](C(C)C)O[C@@H]2C1CC1	·	·	·	·	5	1	·	·	·
Cc1ccc(NC(=O)CN(C)C(=O)COC(=O)COc2ccc(C#N)cc2)cc1	6	-4	6	0	-2	-4	·	·	·
CCN(CC)c1ccc(/C=C2/SC(=O)N(C(C)C)C2=O)o1	·	93*	3	·	1	27*	73*	109*	-54
CCc1cc2c(=O)n(Cc3ccco3)c(SCc3c(C)noc3C)nc2s1	99*	26*	-1	0	7	53*	30*	51*	8
